Compound activity: PubChem, several laboratories
SUMO HTRF inh: blocks human SUMOylation mediated by UBC9. P63279. HTRF SUMOylation assay, SAE1/SAE2 + UBC9, in vitro. inhibition, % at 35 µM. 290,000 tested, 0.36% active; in the data active means inhibition above about 50%, passing the limit was not always enough
HGIII-sPLA2 inh: Inhibits HGIII-sPLA2 liposome hydrolysis, primary screen; Q9NZ20; QFRET BODIPY PC-A2 liposome hydrolysis, fluorescence; inhibition, % at 12.2 µM; 370,000 tested, 0.56% active; AID 743126;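 active means inhibition above mean plus 3 SD of compounds lying within the high and low control bounds, cut at about 19% in these data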;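 further: 0% = median of test compound wells and 100% = no enzyme DMSO wells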
Target sequence (Q9NZ20 whole entry, looked up): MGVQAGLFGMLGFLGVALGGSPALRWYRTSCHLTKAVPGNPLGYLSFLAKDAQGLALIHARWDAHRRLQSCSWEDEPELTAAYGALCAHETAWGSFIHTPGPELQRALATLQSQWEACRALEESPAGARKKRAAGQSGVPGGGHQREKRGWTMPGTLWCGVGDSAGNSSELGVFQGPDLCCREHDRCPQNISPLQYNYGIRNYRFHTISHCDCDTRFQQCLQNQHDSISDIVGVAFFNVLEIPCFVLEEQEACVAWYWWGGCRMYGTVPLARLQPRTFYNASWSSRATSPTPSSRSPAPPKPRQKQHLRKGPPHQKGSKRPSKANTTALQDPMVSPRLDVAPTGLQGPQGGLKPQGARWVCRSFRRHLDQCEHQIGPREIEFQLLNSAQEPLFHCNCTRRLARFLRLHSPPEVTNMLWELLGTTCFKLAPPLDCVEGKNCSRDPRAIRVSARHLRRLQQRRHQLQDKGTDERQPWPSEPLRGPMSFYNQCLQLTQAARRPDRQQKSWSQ
GRIN3A LBD mod: modulates the human NR3A ligand-binding domain; AID 1259313; NR3A LBD differential scanning fluorimetry, Tm shift; 0% = protein alone, 100% = glycine-bound protein; Tm shift relative to glycine control, % at 25 µM; 340,000 tested, 2.5% active;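 active means melting temperature shift of at least 10% of the positive control shift, at one fixed dose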
UBC13 inh: blocks human UBC13 polyubiquitin chain formation | AID 485273 | inhibition, % at 20 µM | 330,000 tested, 0.47% active | TR-FRET | P61088; in the data active means inhibition above about 45%, passing the limit was not always enough
Active calls of the source: *; . = no result shown. Sampled rows, rich in hits. Any-hit rate of the full collection: about 3.3%.

SMILES | SUMO HTRF inh | HGIII-sPLA2 inh | GRIN3A LBD mod | UBC13 inh
COc1ccccc1NC(=S)NNC(=O)c1ccc(O)cc1 | 8 | 9 | 0 | 9
N#Cc1ccc(/C=C2\CC3(OC(=O)C4CCCC4)CCCN2C3)cc1 (configuration not stated) | . | 0 | . | .
O=C(NC(=S)NCc1ccccc1)C1CCCCC1 | 7 | 2 | 18* | -6
COc1ccc(C(=O)C2(C(=O)NCc3ccccc3)CC(c3ccccc3C(F)(F)F)=NO2)cc1 (configuration not stated) | . | -8 | . | .
CCCCOCCCNC(=O)C[C@H]1C[C@@]2(C(=O)OC)C(=C[C@H](COCc3ccccc3)O[C@@H]2C)N(Cc2ccco2)C1=O | . | -13 | . | .
CC1=NN(c2ccccc2)C(=O)/C1=C\c1ccc(Oc2ccc([N+](=O)[O-])cc2[N+](=O)[O-])cc1 | 95* | 8 | 4 | -64
O=C(CN1C(=O)C(=O)N(Cc2ccccc2)C1=O)Nc1cc(Cl)cc(Cl)c1 | 10 | -8 | 26* | -14
O=C(NC(=S)Nc1ccccc1O)c1ccc(-c2ccc(Cl)cc2)o1 | 0 | 10 | 29* | -21
Cc1[nH]n(-c2ccccc2)c(=O)c1C(c1cccc([N+](=O)[O-])c1O)c1c(C)[nH]n(-c2ccccc2)c1=O | 62* | -3 | 19* | -60
CSc1cccc(NC(=O)/C=C/c2cccc(Cl)c2)c1 | 6 | -14 | 67* | 5
CN(C)Cc1cn(-c2cccc(-c3noc4c3C(=O)N(CC(=O)N3CCOCC3)CC4)c2)nn1 | . | 2 | . | .
CCN(CC)C(=O)CC[C@H]1CC[C@]2(CCCN(S(C)(=O)=O)C2)O1 | . | 1 | . | .
O=C(CSc1nnc(-c2ccncc2)n1-c1ccc(Cl)cc1)c1ccc(Cl)c(Cl)c1 | . | -32 | . | .
C/C(=N/Nc1ccc(C(=O)c2c(C)cc3ccccn23)cc1[N+](=O)[O-])c1ccc(O)cc1 | . | 9 | 11* | .
CN(C)c1ccc(C(=O)NCc2ccc3c(c2)CCO3)cc1 | 3 | 2 | 10* | -5
S=c1[nH]c2cc3ccccc3cc2[nH]1 | 25 | 0 | 26* | -27
O=C1c2cc(Cl)ccc2-c2c(O)cc(Cl)cc21 | . | -15 | 14* | .
O=C(Cn1nnc(-c2ccc(N3CCOCC3)cc2)n1)c1ccccc1 | . | -47 | . | .
Cc1occc(=O)c1OC(=O)Nc1ccc(Cl)c(Cl)c1 | -18 | -3 | 38* | .
CN1Cc2nnn(Cc3ccccc3)c2-c2cc(F)ccc2S1(=O)=O | . | 5 | . | .
CCCN(CC(=O)Nc1cccc(S(N)(=O)=O)c1)CC(=O)Nc1ccc(F)c(F)c1F | 3 | -9 | 0 | 8
Nc1ccc(C23CC4CC(CC(O)(C4)C2)C3)cc1 | 7 | 5 | 17* | 6
COc1cc(C(=S)N2CCCC2)ccc1OS(=O)(=O)c1ccc(NC(C)=O)cc1 | 2 | -6 | 20* | -11
CCOc1ccc(C(=O)Nc2cc(NC(=O)c3ccc(OCC)c(Cl)c3)cc(C(=O)O)c2)cc1Cl | 36 | -1 | 23* | -8
CCn1nc(C)c(NC(=O)CCSc2nc(-c3ccco3)cc(C(F)(F)F)n2)c1C | 12 | -5 | 557* | -6
SMILES | SUMO HTRF inh | HGIII-sPLA2 inh | GRIN3A LBD mod | UBC13 inh
O=C(Cc1ccccc1)N/N=C/c1ccc2cccc(O)c2n1 | 12 | -3 | -3 | -13
CCCC1CCC2(CCC(=O)N2CCC#N)CC1 (configuration not stated) | . | -2 | . | .
Cc1cccc(C(=O)N/N=C/c2ccc(OC3CSC3)cc2)c1 | -2 | 16 | -18 | -2
Cc1ccc(C)c(NC(=O)c2cc(-c3cc(C)ccc3O)n[nH]2)c1 | -7 | -21 | 15* | 2
CC(=O)N1CCCN(C(=O)C2CCN(c3ncnc4c3sc3cccc(F)c34)CC2)CC1 | . | 3 | . | .
O=C(CSc1nc2ccccc2s1)Nc1ccc2c(c1)OCO2 | -10 | 0 | 14* | -2
CCC(=O)Nc1ccc2c(c1)C(=O)N(C)[C@@H]1CC[C@@H](CC(=O)OC)O[C@H]1CO2 | . | 5 | . | .
CC(=O)c1ccc(-c2ccc(C(=O)Nc3nc(-c4ccccn4)cs3)o2)cc1 | . | 10 | 11* | -32
O=C(c1ccc(S(=O)(=O)c2ccccc2Cl)c([N+](=O)[O-])c1)N1CCCCCC1 | 5 | -4 | 12* | 6
Cc1nc2ccc([N+](=O)[O-])cc2[nH]1 | 6 | 4 | -2 | 1
CC1=Nc2cccc3cccc(c23)N1C | 79* | 6 | 3 | -11
O=C(N1CCOCC1)N1CC[C@H]2[C@H](CCCN2Cc2cc(F)cc(F)c2)C1 | . | 8 | . | .
Cc1ccc(OCc2nnc(SCC(=O)N3CCOCC3)n2C)cc1 | -5 | 9 | 16* | -11
COC(=O)[C@H](Cc1ccccc1)NC(=O)O[C@@H]1C(=O)c2cc(OC)ccc2O[C@H]1c1ccc(OC)c(Br)c1 | 5 | . | . | 32
CC(Sc1nc2ccc(Br)cc2[nH]1)C(=O)O (configuration not stated) | 13 | -4 | 0 | 14
Cn1c(NCC(O)CO)nc2c1c(=O)n(Cc1ccc(Cl)c(Cl)c1)c(=O)n2C (configuration not stated) | 11 | 2 | 17* | 1
COc1cc(N(Cc2ccccc2)Cc2ccccc2)c2ncn(C(C)C)c2c1 | . | 1 | 5 | 10
COc1ccc(C(=O)CSc2nnc(-c3cccnc3)n2-c2ccccc2)cc1 | . | -25 | . | .
CN(C(=O)Cc1noc2ccccc12)c1ccccc1 | -8 | -1 | 12* | 6
COCCCN=Cc1c(C)[nH]n(-c2ccc(Br)c(C)c2)c1=O | 9 | -3 | 66* | 0
CCCCCCOC(=O)Nc1ccc(S(=O)(=O)Nc2cccc([N+](=O)[O-])c2)cc1 | -32 | -59 | 30* | -13
COc1ccc(OCC(=O)Nc2cccc(-c3nc4ccccc4[nH]3)c2)cc1 | 20 | -21 | 20* | 2
Cc1cc2c(s1)c1cnn(Cc3cc(F)c(F)cc3F)c(=O)c1n2C | . | 2 | . | .
Cc1ccc(NC(=O)Nc2nc3ccccc3s2)cc1NC(=O)Nc1nc2ccccc2s1 | 26 | 1 | 28* | -17
CCOc1ccccc1C(=O)N1CCC(Oc2cccnc2)CC1 | . | -2 | . | .
Cc1nc(N)sc1-c1csc(Nc2cccc(O)c2)n1 | 6 | -7 | 0 | 6
O=C(COC(=O)c1cc(-c2ccccc2)nc2ccccc12)Nc1ccc2c(c1)OCO2 | 1 | 0 | 13* | -5
O=C(Nc1cccc(S(=O)(=O)N2CCCCC2)c1)c1ccccc1NS(=O)(=O)c1ccc(F)cc1 | 6 | -33 | 18* | 24
C/C(=N/NS(=O)(=O)c1ccc(C)c(C)c1)c1c[nH]c2ccccc12 | -8 | -2 | 38* | 5
Oc1c(Br)cc(Br)cc1/C=N/NC(=S)N[C@H]1CC2C=CC1C2 (some centres not stated) | 58* | 45* | 14* | -8
